We go through 17 compounds from ChEMBL document CHEMBL4513149, “CO-ADD screening of MMV (CH) - MMV compounds” (2021).

What is called Inhibition is the change of the read-out against control, counted positive when it falls.

Measured potencies and affinities stand elsewhere.

In this test the test system is Candida albicans. The conditions noted are these: 20 µM.
With `C[C@H](c1ccc2c(c1)CCCC2)N(C)c1ncc2c(N)nc(N)nc2n1`, the Inhibition was found to be 3.88%. Next, `CC(C)(CN)c1nc(-c2ccc(Cl)c(O)c2)c(-c2ccnc(N)n2)[nH]1.O=C(O)C(F)(F)F.O=C(O)C(F)(F)F`: 2.09%. Take `Cc1ncc(-c2ccnc(Nc3ccc(S(C)(=O)=O)cc3)n2)n1C(C)C` [AZD-5438]: the Inhibition is 6.64%.

Consider `NC(=O)c1cc(-c2ccsc2)ccc1OCCOc1ccccc1`, for which the Inhibition was 1.34%. As to `Cc1noc(C)c1COc1cccc(C(=O)N=c2[nH]cccc2C)c1`, the Inhibition stood at 1.92%. Next, `CCc1ccc(C(NCc2nc(N)nc(N(C)C)n2)C(C)C)cc1` (configuration not stated): 5.01%; `Cc1nc(-c2ccccn2)nc(NCCc2ccc(S(C)(=O)=O)cc2)c1Cl`: 4.79%. With `O=C(OCc1ccccc1)N1CCC(c2cc(-c3ccncc3)c(-c3ccc(F)cc3)[nH]2)CC1` the figure was 3.85%; with `COc1ccccc1CNC(=O)c1cc(C2CC2)nc2c1cnn2C(C)C`, 6.8%.

Regarding `CCOC(=O)c1noc(N)c1-c1ccccc1`, the Inhibition was 3.66%. As to `Cl.O=C(Nc1ccc(N2CCNCC2)nc1)c1oc(-c2ccccc2)nc1C(F)(F)F`, the Inhibition worked out at 2.72%. As for `Cc1nn(C(=O)Nc2cccc(C(F)(F)F)c2)c(C)c1Sc1ncccn1`, the Inhibition is 2.23%. For the compound `CCOC(=O)c1cc(-c2csc(Nc3c(C)cc(C)cc3C)n2)on1`, the Inhibition amounted to 2.27%.

Regarding `CC(Oc1ccccc1)C(=O)Nc1nc(-c2ccccn2)cs1` (configuration not stated), the Inhibition was -0.26%. `Cc1ccc(-c2nc(CN(Cc3ccccn3)C(C)C)cs2)o1`: the Inhibition is 5.03%.

For `FC(F)(F)c1cc(NCCc2ccccc2)nc(-c2ccccn2)n1`, the Inhibition worked out at 1.73%. In the case of `CNC(=O)C1Cc2c([nH]c3cc(Cl)ccc23)C2(CCN(CCc3ccccc3)CC2)N1` (configuration not stated), the Inhibition came out at 3.22%.
